Records with an inconclusive call do not appear. Active and inactive are the calls of the source. How the source made its calls: active means hit-call score of the fitted dose curve at least 0.9, where 1 is the maximum; inconclusive means response in the unintended direction; inactive means score below 0.9.

In this assay the target is human Vitamin D Receptor (VDR), VDR (gene 7421) (UniProt P11473). Put plainly: ATG_VDR_TRANS: Attagene TRANS-FACTORIAL HepG2 Assay for human Vitamin D Receptor (VDR) (AID 2283022). The protocol: ATG_TRANS is a cell-based, multiplexed-readout assay that uses HepG2, a human liver cell line, with measurements taken at 24 hours after chemical dosing in a 24-well plate.ATG_VDR_TRANS is one of 30 assay component(s) measured or calculated from the ATG_TRANS assay. It is designed to make measurements of mRNA induction, a form of inducible reporter, as detected with fluorescence intensity signals by Reverse transcription polymerase chain reaction (RT-PCR) and Capillary electrophoresis technology.Data from the assay component ATG_VDR_TRANS was analyzed into 1 assay endpoint. This assay endpoint, ATG_VDR_TRANS, was analyzed in the positive analysis fitting direction relative to DMSO as the negative control and baseline of activity. Using a type of inducible reporter, measures of mRNA for gain-of-signal activity can be used to understand the reporter gene at the transcription factor-level as they relate to the gene VDR. Furthermore, this assay endpoint can be referred to as a primary readout, because this assay has produced multiple assay endpoints where this one serves a reporter gene function. To generalize the intended target to other relatable targets, this assay endpoint is annotated to the nuclear receptor intended target family, where the subfamily is non-steroidal.
human Vitamin D Receptor (VDR), VDR (gene 7421), sequence (P11473 whole entry, looked up): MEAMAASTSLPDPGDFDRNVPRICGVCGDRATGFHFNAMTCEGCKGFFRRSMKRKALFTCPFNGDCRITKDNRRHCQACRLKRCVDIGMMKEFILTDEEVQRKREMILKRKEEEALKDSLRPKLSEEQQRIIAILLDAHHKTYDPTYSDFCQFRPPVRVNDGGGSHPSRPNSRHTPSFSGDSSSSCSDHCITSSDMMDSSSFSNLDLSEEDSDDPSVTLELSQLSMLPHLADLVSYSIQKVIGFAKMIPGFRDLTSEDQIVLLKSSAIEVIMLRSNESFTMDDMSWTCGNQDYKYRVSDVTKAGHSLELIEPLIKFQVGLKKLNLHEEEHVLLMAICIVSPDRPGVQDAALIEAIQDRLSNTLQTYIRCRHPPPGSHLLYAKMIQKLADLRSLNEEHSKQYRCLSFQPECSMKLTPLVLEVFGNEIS
Human liver HepG2 cells are transiently transfected with multiple reporter transcription units (MRTUs) in 6-well plates using FuGene 6 reagent (Roche; 3 ml FuGene/1 mg DNA). The MRTU constructs are regulated by a cis-regulating element (promoter). […] A major difference between the CIS and TRANS system is that in CIS activities of endogenous TFs are measured, whereas the TRANS assay evaluates changes in activities of exogenous, chimeric NR-Gal4 proteins. […] At the end of 24 hour incubation, total RNA was isolated using TriZol reagent (Invitrogen). The isolated RNA is then reverse-transcribed using oligo(dT) primer and Mo-MLV reverse transcriptase (Invitrogen) with DNAse I (Ambion) treatment for 30 min. The one-tenth of the produced cDNA was amplified by PCR using Taq DNA polymerase (Invitrogen) and two reporter sequence-specific primers. The PCR products were fluorescently labeled by primer extension with 6-arboxyfluorescein (6-FAM) 5'-labeled reporter sequence-specific primer (2 min at 95 C, 20 s at 68 C and 10 min at 72 C) and these products were digested with 5U of HpaI (New England Biolabs) for 2h at 37 C. The fragments were purified using Qiaquick PCR columns (Qiagen), analyzed on an ABI 3130xL genetic analyzer (Applied Biosystems) with peak positions identified by using a set of X-rhodamine (ROX)-labeled MapMarker1000 molecular weight standards (BioVentures). The raw capillary electrophoresis data was processed using Attagraph software (Attagene).
Regarding `CC(C)C(C)(N)C#N` (stereo not given), the result was inactive.

For `C=C(C)C(=O)OCC(CC)CCCC` (stereo not given), the compound was called inactive.

For the compound `CC1(C)[C@H](C(=O)O[C@H](C#N)c2cccc(Oc3ccccc3)c2)[C@@H]1/C=C(\Cl)C(F)(F)F`, the compound was called inactive.

On to `O=S1(=O)OC(c2cc(Br)c(O)c(Br)c2)(c2cc(Br)c(O)c(Br)c2)c2ccccc21`, for which the call was inactive.

As to `CC(C)=CC1C(C(=O)OCc2cccc(Oc3ccccc3)c2)C1(C)C` (stereo not given), the call was inactive.

On to `OCC(c1ccc(Cl)cc1)c1ccc(Cl)cc1`, for which the compound was called inactive.

For the compound `Cc1cc(-c2cc(C)c(N)c(C)c2)cc(C)c1N`, the compound was classed as inactive.

Regarding `CN(C)[C@@H]1C(=O)C(C(N)=O)=C(O)[C@@]2(O)C(=O)C3=C(O)c4c(O)ccc(Cl)c4[C@@](C)(O)[C@H]3C[C@@H]12`, the compound was classed as inactive.

As for `CCNc1nc(NCC)nc(SC)n1`, the compound was called inactive.

Take `Cc1ccccc1OP(=O)(Oc1ccccc1C)Oc1ccccc1C`: the compound was classed as inactive.

As for `CCOC(=O)CC(=O)CCl`, the compound was called inactive.

`O=S(=O)(Oc1ccc(Cl)cc1)c1ccc(Cl)cc1`: the call was inactive.

With `CCOc1ccc(N)cc1`, the outcome was inactive.

For the compound `O=C(Cc1ccccc1)OCCc1ccccc1`, the compound was called inactive.

`C[C@@H]1O[C@@H](O[C@H]2C[C@@H](O)[C@]3(CO)[C@H]4[C@H](O)C[C@]5(C)[C@@H](C6=CC(=O)OC6)CC[C@]5(O)[C@@H]4CC[C@]3(O)C2)[C@H](O)[C@H](O)[C@H]1O`: the compound was classed as inactive.

For the compound `CCOC(=O)C(SP(=S)(OC)OC)c1ccccc1` (stereo not given), the compound was classed as inactive.

In the case of `COC(=O)c1cc(Oc2ccc(Cl)cc2Cl)ccc1[N+](=O)[O-]`, the result was inactive.

`CC(C)(COCC1CO1)COCC1CO1` (stereo not given): the compound was classed as inactive.

For the compound `O=C(NC(=O)c1c(F)cccc1F)Nc1cc(Cl)c(Oc2ncc(C(F)(F)F)cc2Cl)c(Cl)c1`, the call was inactive.

For the compound `O=NN1CCCCCC1`, the compound was called inactive.

Turning to `NNCCO`, the result was inactive.

With `C=CCCl`, the compound was classed as inactive.

In the case of `CCOP(=S)(OCC)Oc1ccc(Cl)cc1Cl`, the compound was classed as inactive.

On to `CC(=Cc1ccccc1)[N+](=O)[O-]`, for which the outcome was inactive.

With `ClCCN1CCOCC1`, the outcome was inactive.

On to `O=S(=O)(F)C(F)(F)C(F)(F)C(F)(F)C(F)(F)F`, for which the compound was called inactive.

Turning to `CCOP(=S)(OCC)SCS(=O)(=O)C(C)(C)C`, the call was inactive.

With `CS(=O)(=O)c1ccc(C(=O)C2C(=O)CCCC2=O)c(Cl)c1COCC(F)(F)F`, the compound was classed as inactive.

Consider `CN(C)c1ccc(N=O)cc1`, for which the compound was classed as inactive.

On to `O=C=Nc1ccc(Cl)cc1`, for which the compound was classed as inactive.

Take `CC(C)N(C(=O)CCl)c1ccccc1`: the compound was classed as inactive.

Take `c1csc(-c2ccc(-c3cccs3)s2)c1`: the call was inactive.

In the case of `C#CCOC(=O)/C=C(C)/C=C/CC(C)CCCC(C)C` (stereo not given), the compound was classed as inactive.

Regarding `O=C/C(Cl)=C(/Cl)C(=O)O`, the outcome was inactive.

As for `CCCSP(=S)(OCC)Oc1ccc(Cl)cc1Cl` (stereo not given), the outcome was inactive.

For the compound `Cc1cc(Cl)ccc1O`, the compound was classed as inactive.

As for `BrCC(Br)c1ccccc1` (stereo not given), the call was inactive.

As to `C=CCN=C=S`, the result was inactive.

Take `Cc1cccc(OP(=O)(Oc2cccc(C)c2)Oc2cccc(C)c2)c1`: the call was inactive.

For `CC1(C)COP(Oc2ccccc2)OC1`, the compound was called inactive.

For the origin of these results see PubChem BioAssay (EPA / NIEHS).
